Inconclusive results are not listed. Calls of active or inactive are those of the source. Unless noted, the rule behind the calls is not given here.
Legend:
[1] = qHTS profiling of the MIPE4 collection as inhibitors of Plasmodium falciparum (3D7) proliferation (AID 743344);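 note: scaled between DMSO vehicle wells and 0.29 µM artemisinin as full inhibition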; settings: P. falciparum 3D7 in erythrocytes, SYBR Green DNA fluorescence, 72 h; at 28.5 µM unless noted
Outline: (§1)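 Parasite DNA was quantified by SYBR Green I fluorescence (ex 485, em 535 nm) after overnight lysis in saponin/Triton buffer at room temperature. Cultures at 0.3% parasitemia and 2.5% hematocrit were first exposed to compound for 72 h at 37 C; signals were normalised to artemisinin (0.29 uM) and vehicle wells.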

[2] = qHTS profiling of the MIPE4 collection as inhibitors of Plasmodium falciparum (DD2) proliferation (AID 743345); settings: P. falciparum Dd2 in erythrocytes, SYBR Green DNA, 72 h; at 28.5 µM unless noted
Outline: as §1

[3] = qHTS profiling of the MIPE4 collection as inhibitors of Plasmodium falciparum (DD2) proliferation (Rep 2) (AID 743346); settings: P. falciparum Dd2 in erythrocytes, SYBR Green DNA, 72 h; at 28.5 µM unless noted
Outline: as §1

[4] = qHTS profiling of the MIPE4 collection as inhibitors of Plasmodium falciparum (HB3) proliferation (AID 743347);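 note: plate controls were DMSO vehicle wells for no effect and artemisinin wells for full effect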; settings: P. falciparum HB3 in erythrocytes, SYBR Green DNA, 72 h; at 28.5 µM unless noted
Outline: as §1

[5] = High-throughput drug toxicity screening in the BPDCN cell line Gen2.2 (AID 1224824); settings: Gen2.2 BPDCN cells; at 45.8 µM (top of the series) unless noted;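 note: cells exposed to compounds for 48 h before reading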
Outline: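 Seed 500 exponentially growing Gen2.2 cells/well; add compounds by pin tool; incubate 48 h, 37 °C, 5% CO2; add CellTiter-Glo, 15 min RT; read luminescence. % activity vs DMSO (100%) and bortezomib (0%).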

[6] = High-throughput drug toxicity screening in the BPDCN cell line Cal-1 (AID 1224825); settings: Cal-1 BPDCN cell viability, qHTS; at 45.8 µM (top of the series) unless noted
Outline: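 Viability of the BPDCN line Cal-1 is measured as ATP-based luminescence (CellTiter-Glo) following 48 h incubation with compounds. Percent activity uses DMSO-treated wells as 100% and 9.2 uM bortezomib as 0%.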

[7] = qHTS assay for measurement of the activity of small molecule inhibitors on Zika virus induced Caspase-3 activity in human iPSC derived neural progenitor cells (hNPCs) (AID 1224857; active = well fitted curve in the direction sought with a large enough effect; an effect the other way counts as inactive or inconclusive; note: % of control where 0% means no effect; nearly all actives have a fitted effect of over 65% in size)
Outline: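 Percent inhibition of virus-induced caspase-3/7 luminescence (Caspase-Glo), scaled between uninfected cells and Zika-infected cells. hNPCs received compound 1 hr before ZIKV at 2 FFU/cell, with 6 hours infection at 37 C.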

[8] = qHTS assay for measurement of the activity of small molecule inhibitors on Zika virus induced Caspase-3 activity in human astrocytoma cells (AID 1224859; active = well fitted curve in the direction sought with a large enough effect; an effect the other way counts as inactive or inconclusive;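 note: plate controls were ZIKV-infected untreated cells for no effect and uninfected cells for full effect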)
Outline: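 Luminescent caspase-3/7 read-out (30 min reagent, room temperature) in human SNB-19 cells infected 6 h with ZIKV (2 FFU/cell) after 1 h compound pre-incubation; Data were normalised to uninfected and infected wells.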

[9] = qHTS Screen of the MIPE 4.0 Collection Against Ewings Sarcoma (RDES) (AID 1259252; active = well fitted curve in the direction sought with a large enough effect; an effect the other way counts as inactive or inconclusive; note: potency is the fitted concentration of half-maximal effect; nearly all actives have a fitted effect of over 35% in size)
Outline: (§2)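 Measured: ATP luminescence (CellTiter-Glo) 10 min after reagent addition, following 48 h drug treatment. Relative luciferase units converted to percent activity, with no-cell wells as full and DMSO wells as zero inhibition.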

[10] = qHTS Screen of the MIPE 4.0 Collection Against Ewings Sarcoma (TC71) (AID 1259253; active = well fitted curve in the direction sought with a large enough effect; an effect the other way counts as inactive or inconclusive; note: nearly all actives have a fitted effect of over 40% in size; note: potency is the fitted concentration of half-maximal effect)
Outline: as §2

[11] = qHTS Screen of the MIPE 4.0 Collection Against Ewings Sarcoma (EW8) (AID 1259255; active = well fitted curve in the direction sought with a large enough effect; an effect the other way counts as inactive or inconclusive; note: nearly all actives have a fitted effect of over 35% in size; note: potency is the fitted concentration of half-maximal effect;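 for viability: 100% = DMSO-treated cells and 0% = medium-only wells without cells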)
Outline: as §2

[12] = qHTS Screen of the MIPE 4.0 Collection Against Ewings Sarcoma (TC32) (AID 1259256; active = well fitted curve in the direction sought with a large enough effect; an effect the other way counts as inactive or inconclusive; note: nearly all actives have a fitted effect of over 45% in size; note: potency is the fitted concentration of half-maximal effect)
Outline: as §2

[13] = qHTS profiling for inhibitors of Plasmodium falciparum (HB3) proliferation (AID 743324; active = well fitted curve in the direction sought with a large enough effect; an effect the other way counts as inactive or inconclusive;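 note: 100% = DMSO vehicle wells and 0% = artemisinin-treated control wells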); settings: Plasmodium falciparum HB3 blood-stage proliferation; at 28.7 µM (top of the series) unless noted
Outline: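 SYBR Green fluorescence (485 ex/535 em) of lysed cultures, incubated overnight at room temperature in the dark, quantifies parasite DNA. Infected erythrocytes at 0.3% parasitemia and 2.5% hematocrit were exposed 72 h; values normalized to DMSO and 0.29 uM artemisinin controls.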

[14] = Identifying Small Molecule Inhibitors of Pancreatic Cancer Stem Cells (SN12C, Adherent) (AID 1259358; active = well fitted curve in the direction sought with a large enough effect; an effect the other way counts as inactive or inconclusive;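 note: potency is the fitted concentration of half-maximal effect; cell survival measured after 48 h of compound exposure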)
Outline: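 After a 4 h attachment period, compounds were pinned into wells and cultures held 48 h under standard incubator conditions. Viability was then measured as CellTiter-Glo luminescence following 10 min at room temperature.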

[15] = Identifying Small Molecule Inhibitors of Pancreatic Cancer Stem Cells (SN12C, Spheroid) (AID 1259360; active = well fitted curve in the direction sought with a large enough effect; an effect the other way counts as inactive or inconclusive; note: potency is the fitted concentration of half-maximal effect); settings: Potency: SN12C spheroid viability
Outline: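 Adherent (2D) versus sphere (3D) formats; spheres generated 14 d in SCM beforehand. Compound transferred by pin tool after 4 h, 48 h incubation, CellTiter-Glo endpoint.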

[16] = qHTS assay to identify small molecule inhibitors of chordoma cells - UCH-1 (AID 1259355; active = well fitted curve in the direction sought with a large enough effect; an effect the other way counts as inactive or inconclusive; note: % is set by controls: 0 for no effect and ±100 for the full control effect; nearly all actives have a fitted effect of over 55% in size)
Outline: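 A 48hr growth-inhibition format: each drug tested at 15 concentrations together with added auranofin, camptothecin, doxorubicin, rubitecan and topotecan, with cell viability quantified as CellTiter-Glo luminescence.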

[17] = qHTS assay to identify small molecule inhibitors of chordoma cells - UCH-2 (AID 1259356; active = well fitted curve in the direction sought with a large enough effect; an effect the other way counts as inactive or inconclusive; note: % is set by controls: 0 for no effect and ±100 for the full control effect)

| Structure (SMILES) | parasite growth, % of DMSO control [1] | parasite growth remaining, % of DMSO control (lower = more inhibition) [2] | parasite growth, % of control (lower = inhibition) [3] | growth, % of control [4] | cell viability, % of control (lower = more cytotoxic) [5] | viability (% of control) [6] | Potency [7] | Potency [8] | Potency [9] | Potency [10] | Potency [11] | Potency [12] | remaining proliferation (% of control), lower = more inhibition [13] | Potency [14] | Potency [15] | outcome [16] | outcome [17] |
| --- | --- | --- | --- | --- | --- | --- | --- | --- | --- | --- | --- | --- | --- | --- | --- | --- | --- |
| CC1CCN(c2cc(N3CCN(C)CC3)ccc2NC(=O)c2cc(C#N)c[nH]2)CC1 | 39.9% | 80.6% | 36.9% | 50.4% | 107% | 104% | inactive | inactive | 26.4 µM (active) |  |  |  |  |  |  |  |  |
| O=C(NC[C@H](O)CO)c1ccncc1Nc1ccc(I)cc1F | 60.9% | 101% | 56.7% | 54.8% | 5.6% | 12.1% | inactive | inactive | 18.7 µM (active) |  |  |  |  |  |  |  |  |
| Cc1cnc(Nc2cccc(CN3CCOCC3)c2)nc1Nc1cccc(S(=O)(=O)NC(C)(C)C)c1 | 4.05% | 8.36% | 17.3% | 7.02% | 14% | 3.36% | inactive | inactive |  | 2.35 µM (active) | 2.64 µM (active) | 1.87 µM (active) |  |  |  |  |  |
| C=CCc1cccc(C=NNC(=O)CN2CCN(Cc3ccccc3)CC2)c1O | 38.6% | 23.3% | 19.3% | 97.7% | 67.9% | 11.1% | inactive | inactive |  | 4.69 µM (active) | 10.5 µM (active) | 7.43 µM (active) |  |  |  |  |  |
| COC1CCC(C(=O)c2ccc3nc4c(cc3c2)CCCO4)CC1 (stereo unspecified) | 21.8% | 31.2% | 15.9% | 11.8% | 98% | 85.9% | inactive | inactive | 13.2 µM (active) |  |  |  |  |  |  |  |  |
| CCC(=O)N1CCN(c2ccc(-n3c(=O)ccc4cnc5ccc(-c6cnc7ccccc7c6)cc5c43)cc2C(F)(F)F)CC1 | 5.26% | 8.22% | 8.45% |  | 6.39% | 20.2% | inactive | inactive |  | 0.0296 µM (active) | 0.0332 µM (active) | 0.0105 µM (active) | 2.49% | 0.0372 µM (active) | 0.0526 µM (active) |  |  |
| COc1ccnc(CS(=O)c2nc3ccc(OC(F)F)cc3[nH]2)c1OC (stereo unspecified) | 58.5% | 95.8% | 99% | 91% | 282% | 108% | inactive | inactive |  | inactive | inactive | inactive |  |  |  | inactive | inactive |
| COc1ccc2nc3cc(Cl)ccc3c(Nc3cc(CN4CCCC4)c(O)c(CN4CCCC4)c3)c2n1 | 7.61% | 6.47% |  | 13.2% | 21.4% | 8.39% | inactive | inactive |  | 14.8 µM (active) | 26.4 µM (active) | 16.6 µM (active) | -0.744% |  |  |  |  |
| C[C@@H]1[C@H](C)CC[C@]2(C(=O)O)CC[C@]3(C)C(=CC[C@@H]4[C@@]5(C)CC[C@H](O)C(C)(C)[C@H]5CC[C@]43C)[C@@H]12 | 4.81% [at 57.5 µM] | 55.6% [at 57.5 µM] | 8% [at 57.5 µM] |  | 41.3% [at 92.2 µM] | 29% [at 92.2 µM] | inactive | inactive |  | 1.71 µM (active) | 5.4 µM (active) | 1.52 µM (active) |  |  |  |  |  |
